From PubChem
aSyn UTR act – Activators via SNCA 5'UTR binding, MLPCN. alpha-synuclein 5'UTR reporter, activators screen. activity score, % (tested at 7.5 µM), hits read low. 7.1% of 300,000 active. AID 1814, 2009; in the data active = activity score below about -60%
* = called active by the depositor. Not all results are given here.

SMILES	aSyn UTR act
O=C(/C=C/c1ccccc1)Nc1ccc(CN2CCOCC2)cc1	-88*
N#CC1(NC(=O)Cn2ncc(Cl)c(Cl)c2=O)CCCCC1	-206*
Cc1ccc(OCCNC(=O)c2ccc3c(c2)OCO3)cc1	-62*
O=C(Nc1ccc(F)cc1)c1ccccc1F	-135*
O=C(NC1=NCCS1)c1cc(-c2ccc(-c3ccccc3)cc2)nc2ccccc12	-88*
Cn1nccc1C(=O)OCC(=O)Nc1nc(-c2ccccc2)cs1	-126*
CCOc1ccc(NC(=O)c2ccc3nccnc3c2)cc1	-113*
CCn1nnc(NC(=O)c2ccc(-c3ccccc3[N+](=O)[O-])o2)n1	-90*
O=C(N/N=C/c1ccc(OCc2ccccc2)cc1)c1ccncc1	-164*
Cc1cc(SCC(=O)c2ccccc2)nc(=O)[nH]1	-107*
COc1cc(CNc2ccc3[nH]c(=O)[nH]c3c2)ccc1OCc1ccc(Cl)cc1	-171*
COc1ccc(CC(=O)Nc2ccccc2C(=O)NCCc2ccccc2)cc1	-101*
N/C(=N\OC(=O)c1cccc(F)c1)c1ccccc1	-331*
COc1ccccc1NC(=O)c1sc(Cl)nc1C	-69*
O=C(/C=C/c1ccccc1Cl)Nn1cnc2ccccc2c1=O	-137*
c1ccc(SCc2nc3ccccc3s2)nc1	-113*
O=C(COC(=O)c1cccc([N+](=O)[O-])c1)c1ccc(OCc2ccccc2)cc1	-75*
CCc1ccc(CCC(=O)Nc2ccccc2C(=O)O)o1	-85*
Cc1cccc(NC(=O)Nc2ccccc2)n1	-76*
C(=C\c1nc(-c2ccccc2)no1)/c1ccccc1	-154*
N#Cc1ccccc1CSc1nnc(-c2ccncc2)o1	-114*
CCC(C)c1ccc(NC(=O)N2CCOCC2)cc1 (stereo unspecified)	-102*
Cc1cccn2c(=O)c3cc(C(=O)N4COCC4(C)C)sc3nc12	-97*
COc1cccc(CNC(=O)c2nnn(CC(=O)Nc3ccc(Br)cc3)c2N)c1	86
CC(C)c1ccc(NC(=O)c2ccc(NS(C)(=O)=O)cc2)cc1	-76*
SMILES	aSyn UTR act
Nc1oc2ccccc2c(=O)c1-c1ccc2c(c1)OCO2	-75*
Cc1ccc(-c2nnc(N(C)C(=O)c3ccncc3)s2)cn1	-77*
C/C(=N/N1CCN(c2ccccc2)CC1)c1cccc([N+](=O)[O-])c1	-70*
COc1ccc(Cl)cc1NC(=O)C1Cc2ccccc2CN1S(C)(=O)=O (stereo unspecified)	54
N/C(Cc1ccc([N+](=O)[O-])cc1)=N\OC(=O)c1ccccc1F	-185*
C/C(NC(=O)c1ccccc1)=C1/C(=O)CC2C1C2(C)C (stereo unspecified)	-99*
CCCC(=O)Nc1ccc(NC(=O)c2cccs2)cn1	-105*
CCC(C)c1ccc(OCc2ccc(C(=O)O)o2)cc1 (stereo unspecified)	-86*
CCCCC(=O)Nc1ccccc1Oc1ccccc1	-123*
O=c1[nH]c(/C(Cl)=C/c2cc(Cl)ccc2O)nc2cc(Cl)ccc12	-90*
N=C1C(c2nc3ccccc3s2)=C(O)CN1c1ccccc1	-120*
COc1ccc(N(C)C(=O)c2ccc3c(Cl)c4c(nc3c2)CCCC4)c(OC)c1	-88*
CC(C)c1ccc(NC(=O)c2sccc2-n2cccc2)cc1	-146*
COc1ccc(C(=O)Nc2nc3ccccc3s2)c(OC)c1	79
Cc1cc(N/N=C/c2ccc3c(c2)OCO3)nc2ccccc12	-180*
Cc1cc2nc3c(nc2cc1C)CCCC3	-178*
CN(C(=O)Nc1cnc2ccccc2c1)c1ccccc1	-89*
c1ccc(-c2cnc(CSc3nnc4ccccn34)o2)cc1	-94*
Cn1c(SCc2ccccc2)nnc1-c1ccc2c(c1)OCO2	-192*
CC(C)(C)Nc1ncnc2c1cnn2-c1ccccc1	-104*
CCOc1ccc(C(=O)c2ccc(OCC)c(N)c2)cc1N	-70*
O=C(Nc1ccccc1)OCC1CCCO1 (stereo unspecified)	-84*
CC(C)Sc1nc(NCc2ccco2)c2c3c(sc2n1)COC(C)(C)C3	-85*
O=C(Nc1ccc([N+](=O)[O-])cc1)Nc1ccon1	74
COc1cc2c(cc1OC)CN(C(=O)c1ccc([N+](=O)[O-])o1)CC2	-175*
SMILES	aSyn UTR act
COc1ccc(NC(=O)c2ccc3nc(C)sc3c2)cc1	-124*
Cn1c(=O)c(C(=O)NCc2ccccc2)c(O)c2ccccc21	-74*
Cc1cc(-c2ccc(Cl)s2)n[nH]1	-80*
CC(Oc1ccc(Cl)cc1Cl)c1nc(-c2ccc(NC(=O)c3cccnc3)cc2)no1 (stereo unspecified)	92
Cc1cccc(NC(=O)c2cc(=O)c3ccccc3o2)c1	-67*
O=c1cc(-c2ccc(Cl)cc2)[nH]c2ccccc12	-69*
Cc1ccc(CSc2nnc(SCC(=O)N/N=C/C=C/c3ccccc3[N+](=O)[O-])s2)cc1	89
Cc1ccccc1OCc1occc1C(=O)Nc1cccc(-n2cnnn2)c1	-91*
Cc1ccc([N+](=O)[O-])cc1N/C=C1\CCc2ccccc2C1=O	-163*
c1ccc(-c2onc3cc4c(cc23)OCCO4)cc1	-167*
CC(=O)Nc1ccc(N=Nc2ccc(O)cc2)cc1	-87*
CCCOc1cccc(C(=O)NC(=S)Nc2ccccc2)c1	-102*
COc1ccccc1C1CCN(c2ccc([N+](=O)[O-])c(OC)c2)CC1	-75*
Oc1c(Cl)cc(Cl)cc1C=Nc1ccc2c(c1)OCCO2	-63*
O=Cc1sc(Nc2ccccc2)nc1Cl	-117*
Cc1cc(C(=O)CSc2cccc[n+]2[O-])c(C)n1-c1ccc(OC(F)F)cc1	-103*
Cc1ccc2oc(-c3cccc(NC(=S)NC(=O)c4cccs4)c3)nc2c1	-153*
C/C(=N\Nc1cc(N2CCOCC2)ncn1)c1cccc([N+](=O)[O-])c1	-81*
COc1cccc(C(=O)N=c2sc3c(C)ccc(OC)c3n2C)c1	-209*
N#C/C(=C\c1c(Cl)cccc1Cl)c1nc2ccccc2[nH]1	-64*
O=C(N/N=C/c1ccc(Cl)cc1)c1sccc1OCc1ccc(F)cc1	73
CC(=O)/C(N=Nc1ccc2c(c1)OCO2)=C(\C)O	-245*
Cc1ccc(-c2ccc(/C=N/O)o2)cc1[N+](=O)[O-]	-66*
O=[N+]([O-])c1cc(/C=N/N2CCCCC2)ccc1Cl	-89*
CN(C(=O)COC(=O)c1nc(Cl)c(Cl)c(Cl)c1Cl)C1CCS(=O)(=O)C1 (stereo unspecified)	-210*
SMILES	aSyn UTR act
[O-]/[N+](=C\c1ccncc1)c1ccc(Br)cc1	-225*
COC(=O)c1ccc(C)c(NS(=O)(=O)c2ccc3c(c2)OCCO3)c1	94
O=C(Nc1ccc(-c2nc3ncccc3o2)cc1)c1ccco1	-163*
Cc1ccc(NC(=O)C2CCCN(c3ncccn3)C2)c(C)c1 (stereo unspecified)	-78*
CCOc1ccc(NC(=O)/C=C/c2ccccc2)c([N+](=O)[O-])c1	-147*
CCOc1ncccc1C(=O)OCC(=O)c1cc(C)n(Cc2ccco2)c1C	-115*
COc1cccc(NC(=O)Nc2nc(SC)ns2)c1	-151*
COc1cccc(C(=O)NCCS(=O)(=O)NCCc2ccccc2)c1	-75*
COc1ccc(N=Nc2nc3ccc(Br)cc3n2C)cc1	-113*
CC(=O)c1ccc(OCC(=O)c2cc(C)n(-c3ccc4c(c3)OCO4)c2C)cc1	-65*
